PubChem BioAssay
Where “and” joins values, the source holds several entries; their conditions need not be identical. Identical values can stand only once.

system: Hepatitis C virus NS3 helicase; assay: blockers of NS3h binding to DNA – biochemical, fluorescence polarization, NIH Clinical Collection, primary screen (AID 743270); details: NS3 helicase binding to Cy5-dT15 DNA, hits give high values, concentration not given here

inhibition, inactive:
CS(=O)(=O)c1ccc(C2=C(c3ccccc3)C(=O)OC2)cc1 3.56%
Cc1cccc(C)c1NC(=O)C1CCCCN1C (centres undefined) -2.84%
COc1ccc(/C=C/C(=O)Nc2ccccc2C(=O)O)cc1OC 0.4%
CCCCC(=O)N(Cc1ccc(-c2ccccc2-c2nn[nH]n2)cc1)[C@H](C(=O)O)C(C)C 4.36%
CC(C(=O)O)c1ccc(-c2ccccc2)c(F)c1 (centres undefined) -2.77% and -3.18%
Nc1ncnc2c1ncn2[C@@H]1O[C@H](CO)[C@@H](O)[C@@H]1O -4.09%
CN(C)c1nc(N(C)C)nc(N(C)C)n1 -2.27%
Cc1occc(=O)c1O -7.21%
COc1ccc(-c2cc(=O)c3c(OC)c(OC)c(OC)c(OC)c3o2)cc1OC -1.19%
CC(C)NCC(O)COc1cccc2ccccc12 (centres undefined) -8.64%
COC(=O)[C@H](c1ccccc1Cl)N1CCc2sccc2C1 -9.55%
C[N+]1(C)CCCC(OC(=O)C(O)(c2ccccc2)c2ccccc2)C1 (centres undefined) -3.18%
O=[N+]([O-])c1cccc2cn[nH]c12 1.53%
C[C@H]1COc2c(N3CCN(C)CC3)c(F)cc3c(=O)c(C(=O)O)cn1c23 -3.56%
CC(C)NCC(O)COc1ccc(CC(N)=O)cc1 (centres undefined) -0.45%
CNCCC(Oc1ccc(C(F)(F)F)cc1)c1ccccc1 (centres undefined) -2.27%
CC1=C(/C=C/C(C)=C/C=C/C(C)=C\C(=O)O)C(C)(C)CCC1 0.45%
CCc1ccc(CCOc2ccc(CC3SC(=O)NC3=O)cc2)nc1 (centres undefined) 0.4%
CC[C@H]1OC(=O)[C@H](C)[C@@H](O[C@H]2C[C@@](C)(OC)[C@@H](O)[C@H](C)O2)[C@H](C)[C@@H](O[C@@H]2O[C@H](C)C[C@H](N(C)C)[C@H]2O)[C@](C)(OC)C[C@@H](C)C(=O)[C@H](C)[C@@H](O)[C@]1(C)O -0.4%
